# From PubChem BioAssay (NCI)
# The panel holds about 79,000 compounds, 15% with a hit somewhere; the sample as a whole holds those more often. Values without a mark were called inactive. Calls of active or inactive are those of the source. Cut-off read from the data, not from the text of the source: active = growth inhibition above about 70%; inactive = the rest.
# What was measured:
# [1] = NCI Yeast Anticancer Drug Screen. Data for the rad52 strain (AID 147);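 note: 0% = growth of vehicle-treated control cultures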; conditions: S. cerevisiae rad52 mutant growth inhibition, active compounds read high
# Summary of the method: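 Inhibition of yeast growth, referenced to vehicle controls, was the measured output for a strain with defective DNA damage repair.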
# [2] = NCI Yeast Anticancer Drug Screen. Data for the wt1 strain (AID 149);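 note: 0% = growth of vehicle-treated wt1 cultures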; conditions: S. cerevisiae wt1 strain (SPY 50644) growth inhibition, active compounds read high
# Summary of the method: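 Using yeast strain wt1, compound-induced growth inhibition was determined against vehicle-treated cultures.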
# [3] = NCI Yeast Anticancer Drug Screen. Data for the rad50EPP+ strain (AID 151);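 note: 0% = growth of vehicle-treated control cultures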; conditions: S. cerevisiae rad50 mutant strain, active compounds read high
# Summary of the method: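 Genetically defined yeast (rad50EPP+, DNA damage repair alteration) is grown with compound, and inhibition of growth is expressed relative to vehicle-treated controls.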
# [4] = NCI Yeast Anticancer Drug Screen. Data for the mgt1 strain (AID 153); conditions: S. cerevisiae mgt1 mutant growth inhibition, active compounds read high
# Summary of the method: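 In the mgt1 strain, test compounds were added and growth inhibition was determined relative to vehicle-treated controls.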
# [5] = NCI Yeast Anticancer Drug Screen. Data for the rad50 strain (AID 155);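 note: 0% = growth of vehicle-only cultures of the same strain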; conditions: S. cerevisiae rad50 strain growth inhibition, active compounds read high
# Summary of the method: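 Relative growth inhibition (compound vs vehicle) was measured in yeast with a defined repair-gene alteration.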
# [6] = NCI Yeast Anticancer Drug Screen. Data for the mec2-1 strain (AID 157); conditions: S. cerevisiae mec2-1 strain, active compounds read high
# Summary of the method: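 Each compound was tested on mec2-1 yeast, a strain altered in DNA damage repair or cell cycle control. Growth inhibition is reported relative to vehicle.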
# [7] = NCI Yeast Anticancer Drug Screen. Data for the rad14 strain (AID 159);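 note: 0% = growth of vehicle-treated control cultures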; conditions: S. cerevisiae rad14 strain growth inhibition, active compounds read high
# Summary of the method: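 Screen for anticancer potential: a yeast strain altered in DNA damage repair is grown with compound, and reduced growth is quantified against vehicle controls.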
# [8] = NCI Yeast Anticancer Drug Screen. Data for the sgs1 mgt1 strain (AID 161);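 note: 0% = growth of cultures given vehicle only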; conditions: S. cerevisiae sgs1 mgt1 strain, active compounds read high
# Summary of the method: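 Inhibition of yeast growth, normalised to vehicle-treated controls, is reported for a strain bearing genetic alterations in DNA damage repair.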
# [9] = NCI Yeast Anticancer Drug Screen. Data for the CLN2oe strain (AID 163);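 note: 0% = growth of vehicle-only control cultures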; conditions: S. cerevisiae CLN2oe strain, active compounds read high
# Summary of the method: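 First, the altered yeast strain was treated with each compound; second, its growth was measured; finally, inhibition was derived by comparison with vehicle controls.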
# [10] = NCI Yeast Anticancer Drug Screen. Data for the cln2 rad14 strain (AID 165);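 note: 0% = growth equal to vehicle treated cultures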; conditions: S. cerevisiae cln2 rad14 strain, active compounds read high
# Summary of the method: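 Test compounds were added to cln2 rad14 yeast cultures; inhibition of growth was then determined by comparison with vehicle treatment.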
# [11] = NCI Yeast Anticancer Drug Screen. Data for the bub3 strain (AID 167); conditions: S. cerevisiae bub3 mutant strain, active compounds read high
# Summary of the method: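 Screening used yeast with an engineered genetic alteration affecting cell cycle control. Compound-exposed cultures were compared with vehicle cultures, and reduced growth was taken as inhibition.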
# [12] = at 5.0 µM (retest, dose inferred, filed as 0.5)
# [13] = at 50.0 µM (retest, dose inferred, filed as 5.0)
compound,measurement,setting,value
CN(CC(=O)O)c1ccc(/C=C/c2ccnc3ccccc23)cc1,growth inhibition,[1]; at 1.2 µM,-3%
same,growth inhibition,[1]; at 3.7 µM,-5%
same,growth inhibition,[1]; at 11.0 µM,-2%
same,growth inhibition,[1]; at 33.0 µM,13%
same,growth inhibition,[1]; at 100.0 µM,41%
same,growth inhibition,[2]; at 1.2 µM,-2%
same,growth inhibition,[2]; at 3.7 µM,-3%
same,growth inhibition,[2]; at 11.0 µM,-4%
same,growth inhibition,[2]; at 33.0 µM,-8%
same,growth inhibition,[2]; at 100.0 µM,-6%
same,growth inhibition,[3]; at 1.2 µM,-9%
same,growth inhibition,[3]; at 3.7 µM,3%
same,growth inhibition,[3]; at 11.0 µM,8%
same,growth inhibition,[3]; at 33.0 µM,35%
same,growth inhibition,[3]; at 100.0 µM,83% (active)
same,growth inhibition,[4]; at 1.2 µM,0%
same,growth inhibition,[4]; at 3.7 µM,0%
same,growth inhibition,[4]; at 11.0 µM,-2%
same,growth inhibition,[4]; at 33.0 µM,-2%
same,growth inhibition,[4]; at 100.0 µM,39%
same,growth inhibition,[5]; at 1.2 µM,-1%
same,growth inhibition,[5]; at 3.7 µM,-1%
same,growth inhibition,[5]; [12],23%
same,growth inhibition,[5]; at 11.0 µM,2%
same,growth inhibition,[5]; at 33.0 µM,11%
same,growth inhibition,[5]; [13],24%
same,growth inhibition,[5]; at 50.0 µM,14.7%
same,growth inhibition,[5]; at 100.0 µM,31%
same,growth inhibition,[6]; at 1.2 µM,-5%
same,growth inhibition,[6]; at 3.7 µM,-4%
same,growth inhibition,[6]; [12],6%
same,growth inhibition,[6]; at 11.0 µM,-5%
same,growth inhibition,[6]; at 33.0 µM,-3%
same,growth inhibition,[6]; [13],12%
same,growth inhibition,[6]; at 50.0 µM,33.5%
same,growth inhibition,[6]; at 100.0 µM,16%
same,growth inhibition,[7]; at 1.2 µM,-3%
same,growth inhibition,[7]; at 3.7 µM,-5%
same,growth inhibition,[7]; at 11.0 µM,-2%
same,growth inhibition,[7]; at 33.0 µM,6%
same,growth inhibition,[7]; at 100.0 µM,32%
same,growth inhibition,[8]; [12],5%
same,growth inhibition,[8]; [13],80% (active)
same,growth inhibition,[8]; at 50.0 µM,59.2%
same,growth inhibition,[9]; at 1.2 µM,-3%
same,growth inhibition,[9]; at 3.7 µM,-4%
same,growth inhibition,[9]; at 11.0 µM,-9%
same,growth inhibition,[9]; at 33.0 µM,-15%
same,growth inhibition,[9]; at 100.0 µM,-12%
same,growth inhibition,[10]; [12],-2%
same,growth inhibition,[10]; [13],22%
same,growth inhibition,[10]; at 50.0 µM,-46.4%
same,growth inhibition,[11]; at 1.2 µM,-3%
same,growth inhibition,[11]; at 3.7 µM,-4%
same,growth inhibition,[11]; [12],6%
same,growth inhibition,[11]; at 11.0 µM,-5%
same,growth inhibition,[11]; at 33.0 µM,-8%
same,growth inhibition,[11]; [13],20%
same,growth inhibition,[11]; at 50.0 µM,51.9%
same,growth inhibition,[11]; at 100.0 µM,12%
